Test [1] can be described thus: AP1 Signaling Pathway (AID 357).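 Note: ME-180 reporter cells stimulated with EGF at its EC50 level; % is set by controls: 0 for no effect and ±100 for the full control effect.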 The conditions noted are these: ME-180 AP-1-bla reporter, EGF-induced, beta-lactamase ratio, 5 h; at 17.2 µM (top of the series) unless noted. Summed up: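 First, ME-180 AP-1-bla cells were cultured overnight at 37 °C in low-serum Opti-MEM. Next, titrated compounds with EC50 EGF were incubated 5 hours. Finally, CCF4 was added for 2.5 hours and the 460/530 nm ratio recorded.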

Test [2] is described as follows: NFAT Signaling Pathway (AID 444).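 Note: carbachol stimulus at about its EC50 of 1 µM final; % is set by controls: 0 for no effect and ±100 for the full control effect.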 The conditions noted are these: Jurkat NFAT-bla M1, carbachol, beta-lactamase ratio, 5 h; at 17.2 µM (top of the series) unless noted. Summed up: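 Jurkat cells with NFAT-driven β-lactamase reporter and co-expressed M1 receptor, stimulated with carbachol (final 1 uM, ~EC50), compound titration, 5 h at 37 °C. CCF4 loaded 1 h at RT; 460/530 nm ratio gave %activity and AC50.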

Test [3] is described as follows: Stat Signaling Pathway (AID 446).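 Note: ME-180 cervical cancer cells given 40 pM IL-6 alongside compound; SIE-controlled beta-lactamase reporter measured as 460/530 nm FRET emission ratio; % is set by controls: 0 for no effect and ±100 for the full control effect.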 Particulars: ME-180 SIE beta-lactamase reporter, IL-6 stimulated, 5 h; at 17.2 µM (top of the series) unless noted. In a few lines: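 Screening format detects activators and inhibitors alike: ME-180 SIE-bla cells stimulated at 40 pM IL-6 for 5 hrs with compound, then dual-emission beta-lactamase read at 405 nm excitation.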
Test [4] concerns the target Glucocorticoid receptor (Homo sapiens) (UniProt P04150). Briefly: GR-GFP Redistribution (AID 450;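 active = compounds whose dose series gives a full or clear partial fitted curve of increased nuclear translocation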; note: potency is the fitted concentration of half-maximal effect).

A number with no mark means an inactive call. Results filed as inconclusive are left out. The source made the active and inactive calls. Unless noted, calls come from the whole dose curve; as a rule, active = well fitted curve in either direction with a large enough effect (not every such curve was filed as active); inconclusive = small, poorly fitted or top-dose-only effect, or another doubt; inactive = flat fitted curve, though single readings scatter.

Chain of Glucocorticoid receptor (Homo sapiens) (P04150 whole entry, looked up): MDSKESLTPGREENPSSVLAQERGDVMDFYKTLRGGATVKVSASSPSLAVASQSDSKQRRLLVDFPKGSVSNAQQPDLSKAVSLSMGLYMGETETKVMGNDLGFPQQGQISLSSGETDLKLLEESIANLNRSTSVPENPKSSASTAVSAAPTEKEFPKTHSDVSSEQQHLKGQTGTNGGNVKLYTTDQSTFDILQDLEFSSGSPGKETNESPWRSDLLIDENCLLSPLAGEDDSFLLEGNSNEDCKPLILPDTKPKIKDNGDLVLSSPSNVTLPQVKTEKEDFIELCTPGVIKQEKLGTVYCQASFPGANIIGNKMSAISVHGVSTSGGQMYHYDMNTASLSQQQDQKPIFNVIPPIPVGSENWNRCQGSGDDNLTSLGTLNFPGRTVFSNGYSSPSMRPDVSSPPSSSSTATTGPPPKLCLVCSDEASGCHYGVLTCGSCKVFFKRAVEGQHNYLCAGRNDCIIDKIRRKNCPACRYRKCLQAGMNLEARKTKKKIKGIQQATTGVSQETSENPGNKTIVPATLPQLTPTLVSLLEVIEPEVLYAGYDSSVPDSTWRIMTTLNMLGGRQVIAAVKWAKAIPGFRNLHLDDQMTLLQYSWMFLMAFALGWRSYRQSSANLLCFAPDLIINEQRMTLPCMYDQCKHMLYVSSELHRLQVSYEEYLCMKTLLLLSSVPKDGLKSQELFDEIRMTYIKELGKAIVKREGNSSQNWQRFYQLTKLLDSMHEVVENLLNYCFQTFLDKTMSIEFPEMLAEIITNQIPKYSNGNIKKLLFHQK

With `CCCSc1nc(C)c(CC(=O)O)c(=O)[nH]1`, the figures for the activity change, negative = inhibition in test [1] and in test [2] were -6.75% and 13%, respectively. The activity, negative = inhibition in test [3] was -1.03%. Moreover, the Potency in test [4] was more than 20.6 µM.
The like results for `CC(C)=CCC(C)(C)CNC(=O)NC1CCCCC1` were, in that order, -8.2%, 19%, 10.9% and more than 20.6 µM.
With `COCc1[nH]nc2c1C(c1ccccc1OC)C(C#N)=C(N)O2` (centres undefined), the activity change, negative = inhibition in test [1] is -14.7%; in test [2] it was -26.9%. In test [3], the activity, negative = inhibition is -17.1%. For the same compound, in test [4], the Potency was more than 20.6 µM.
The like results for `CCN(CC)CCN1C(=O)C(=O)/C(=C(/O)c2ccc(F)cc2)C1c1ccncc1` (centres undefined) were, in that order, -7.07%, 17.1%, 1.89% and more than 20.6 µM.
The corresponding values for `CSc1nc(C)cc(OCCNS(=O)(=O)c2cc(C)ccc2C)n1` are -11.3%, -2.9%, 1.66% and more than 20.6 µM.
The like results for `Cc1cc(C)nc(CC(N)=O)n1` were, in that order, 0.0367%, 4.47%, -0.0254% and more than 20.6 µM.
Turning to `CCCCOc1ccc(C2CC(=O)N(C)C2=O)cc1` (centres undefined), the activity change, negative = inhibition in test [1] is -14.6%; in test [2] it was -3.42%. Further, the activity, negative = inhibition in test [3] is 4.12%. In test [4], the Potency is more than 20.6 µM.
`COC(=O)c1ccc(Nc2cc(C)nc(-c3ccccc3O)n2)cc1`: the activity change, negative = inhibition in test [1] was 15.3%; in test [2], -10.8%. Besides, the activity, negative = inhibition in test [3] is -5.42%. Besides, the Potency in test [4] is more than 20.6 µM.
Take `Cn1c(=O)[nH]c(=O)c2c1nc(Br)n2CCSc1nnnn1-c1ccccc1`: the activity change, negative = inhibition in test [1] is -14.1%; in test [2], 1.39%. Further, the activity, negative = inhibition in test [3] is -8.23%. Also, the Potency in test [4] was more than 20.6 µM.
The like results for `CC1(C(=O)CSc2n[nH]c(-c3ccccc3Cl)n2)CCC(=O)O1` (centres undefined) were, in that order, 6.38%, 4.32%, 0.984% and more than 20.6 µM.
The like results for `Cn1c(N2CCN(c3ccccn3)CC2)nc2c1c(=O)n(Cc1ccccc1Cl)c(=O)n2C` were, in that order, 4.27%, 8.29%, -8.44% and more than 20.6 µM.
As to `COc1ccc(/C(O)=C2/C(=O)C(=O)N(CCCN(C)C)C2c2ccc(C)o2)cc1Cl` (centres undefined), the activity change, negative = inhibition in test [1] is 9.2%; in test [2], -6.18%. In addition, the activity, negative = inhibition in test [3] is 3.77%. The Potency in test [4] is more than 20.6 µM.
The like results for `CCN(CC)CCn1c(O)c(N=O)c2ccccc21` were, in that order, 90.5% [activator] (active), -17.1%, 14.5% and more than 20.6 µM.
The like results for `Cc1cccc(N)c1SC1CCCCC1O` (centres undefined) were, in that order, -3.66%, -1.33%, 2.62% and more than 20.6 µM.
The corresponding values for `O=C(O)CCCCCN1C(=O)CCC1=O` are 13.2%, 23.1%, 5.29% and more than 20.6 µM.
As to `COC(=O)C(NC(C)=O)(Nc1ccc(Br)cn1)C(F)(F)F` (centres undefined), the figures for the activity change, negative = inhibition in test [1] and in test [2] were 0.568% and 3.2%, respectively. Also, in test [3], the activity, negative = inhibition is -10.2%. Moreover, in test [4], the Potency was more than 20.6 µM.
The corresponding values for `CC1(C)CC(=O)C2=C(C1)OC(N)=C(C#N)C2C1C=CCCC1` (centres undefined) are 3.93%, 24.4%, -5.68% and more than 20.6 µM.
The like results for `COCCn1c(SCc2c(F)cccc2Cl)nc2c1c(=O)[nH]c(=O)n2C` were, in that order, -17.8%, -0.711%, -1.06% and more than 20.6 µM.
Regarding `CCN(CC)CCN1C(=O)C(O)=C(C(=O)c2cc3ccccc3o2)C1c1cccnc1` (centres undefined), the activity change, negative = inhibition in test [1] is 4.98%; in test [2], -3.08%. In addition, the activity, negative = inhibition in test [3] is 2.38%. For the same compound, the Potency in test [4] is more than 20.6 µM.
The corresponding values for `NC(=O)C1CCN(CCC(=O)Nc2ccc(Br)cc2)CC1` are 11.3%, -28.6%, 5.95% and more than 20.6 µM.
As for `Cc1ccc(-n2ncc3c(N4CCCC4)ncnc32)c(C)c1`, the results for the activity change, negative = inhibition in test [1] and in test [2] were -15% and 22.5%, respectively. In addition, the activity, negative = inhibition in test [3] was -1.13%. Also, the Potency in test [4] was more than 20.6 µM.
For the compound `CC1(C(=O)CSc2nc3ccccc3[nH]2)CCC(=O)O1` (centres undefined), the activity change, negative = inhibition in test [1] is 4.25%; in test [2] it was 3.87%. Moreover, the activity, negative = inhibition in test [3] was -2.98%. In addition, the Potency in test [4] is more than 20.6 µM.
The corresponding values for `CCC(=O)Nc1ccc(-c2nnc(-c3ccccc3)o2)cc1` are 0.816%, 4.89%, -0.000551% and more than 20.6 µM.
The corresponding values for `O=C(Nc1ncccc1Cl)c1cccc(F)c1` are 2.04%, 4.8%, 8.27% and more than 20.6 µM.
The like results for `O=C(c1cncc(Br)c1)N1CCCc2ccccc21` were, in that order, 2.83%, -6.51%, -1.14% and more than 20.6 µM.
For the compound `Cc1c(Cl)c(C(F)(F)F)nn1CC(=O)N1CCSCC1`, the activity change, negative = inhibition in test [1] is 9.46%; in test [2] it was 0.195%. Further, the activity, negative = inhibition in test [3] is 5.37%. Moreover, the Potency in test [4] is more than 20.6 µM.

The values are drawn from PubChem BioAssay (NCATS).
